# Test results from PubChem BioAssay (EPA / NIEHS).
# Calls of active or inactive are those of the source. The calls were made as follows: active = hit-call score of the fitted dose curve at least 0.9, where 1 is the maximum; inactive = score below 0.9.
# Read-out: Bcl-2 (BID) gene, BID (gene 637)
# Assay: LTEA_HepaRG_BID: Life Technologies and Expression Analysis (LTEA) Assay for Bcl-2 (BID) gene using HepaRG (AID 2283476)
# Conditions: mRNA level, 48 h; actives raise or lower the signal
# Description: LTEA_HepaRG is a cell based, multiplexed-readout assay that uses HepaRG, a human liver cell line, with measurements taken at 48 hours after chemical dosing on a 96-well plate.LTEA_HepaRG_BID is one of 102 assay component(s) measured in the LTEA HepaRG cell culture assay. It is a marker of Cell proliferation, survival, death.Data from the assay component LTEA_HepaRG_BID was analyzed into 1 endpoint. This assay endpoint, LTEA_HepaRG_BID, was analyzed with bidirectional fitting relative to DMSO as the negative control and baseline of activity. Using a type of inducible reporter, measures of mRNA induction for gain or loss-of-signal activity can be used to understand regulation of transcription factor activity. To generalize the intended target to other relatable targets, this assay endpoint is annotated to the cell cycle intended target family, where the subfamily is Cell proliferation, survival, death.
# A total of 1060 chemcials from the ToxCast library were tested in eight-point concentration-response experiments. Cell culture and cytotoxicity assays were conducted at Thermo Fisher Scientific's Custom Services facility (Madison, WI). A single lot of human HepaRG cells (Thermo Fisher Scientific, Frederick, MD) was used for the cell culture experiments. 96-well format collagen type I coated plates of human HepaRG cells were prepared using established methods. Briefly, cryopreserved HepaRG cells were thawed, plated at a density of approximately 100,000 cells/well in HepaRG Thaw, Plate, and General Purpose media (HPRG770, Thermo Fisher Scientific), and incubated for 48 hours. 0.5% DMSO was selected as vehicle control to balance the requisite need of DMSO in HepaRG cultures to maintain differentiation (for example, baseline metabolism, proportions of hepatocytes vs. cholangiocytes), while enabling further hepatic receptor pathway activation (for example, PXR and CAR) in response to chemical exposure. 48 hours after plating, the culture medium was replaced with HepaRG Serum-Free Incudtion Media. Cells were exposed to each test chemical in duplicate and maintained in CO2 incubators for another 48 hours. Chemical plates were thawed to room temperature and 200x concentrations of treatment groups were prepared. 8-point conentration-reponse curves were made with the highest exposure at 100 uM, followed by half-log dilutions, all in 0.5% DMSO. Each test plate contained variouse controls, induction positive controls (1mM phenobarbital), cytotoxicity positive controls ([…] aflatoxin B1), vehicle controls (0.5% DMSO), and total lysis controls (0.5% DMSO). Cell morphology images were taken using an Essen IncuCyte FLR automated microscope, with six 96-well plates imaged in about 24 minutes. Images were captured and exported and JPEG files. Spent culture media was transfered to black-well plates for the LDH assay, and remaining media was sorted at -80 C for later use. Cells were treated with RLT buffer and frozen until shipped for gene expression analysis. Total RNA was isolated from the cell suspension in 75 uL of Buffer RLT (Qiagen, Germantown, MD 20874) by Quintiles/Expression Analysis (Durham, NC) using a custom isolation procedure. Total RNA from each plate well was transferred to a preamplification plate. Fluidigm's 96.96 Dynamic ArrayTM (Fluidigm, Amsterdam, the Netherlands) technology was used for gene expression analyses by quantitative reverse transcription polymerase chain reaction (qRT-PCR, performed by Quintiles/Expression Analysis, Durham, NC)89. Standard TaqManTM Assays (Applied Biosystems/ThermoFisher Scientific, Foster City, CA) were used to assess the expression of 93 genes selected based on their selectivity and sensitivity to important hepatic receptors known to be modulated by environmental chemicals; importance in human hepatocyte functionality; and hepatotoxicity. […]
Compound,outcome,AC50
CC1=C(/C=C/C(C)=C/C=C/C(C)=C/C(=O)O)C(C)(C)CCC1,inactive,
CC(O)CO (stereo not given),inactive,
CCCOC(=O)c1ccc(O)cc1,inactive,
CC#C[C@]1(O)CC[C@H]2[C@@H]3CCC4=CC(=O)CCC4=C3[C@@H](c3ccc(N(C)C)cc3)C[C@@]21C,,6.74 µM (active)
CCCCOCCO,inactive,
CCCCC(CC)COC(=O)CCCCC(=O)OCc1ccccc1 (stereo not given),inactive,
Oc1cccc(O)c1,inactive,
CCCCCCCCCCCCc1ccccc1S(=O)(=O)O,inactive,
OC1CCCCC1,inactive,
CC(C)(C)c1cc(C(C)(C)C)c(O)c(C(C)(C)C)c1,inactive,
CCC(C)(C)C1CCC(O)CC1 (stereo not given),inactive,
CN(C)C=O,inactive,
CC(C)(C)c1cccc(C(C)(C)C)c1O,inactive,
O=C(OCCOCCOC(=O)c1ccccc1)c1ccccc1,inactive,
CCCCCCC(=O)O,inactive,
COc1ccc([N+](=O)[O-])cc1N,inactive,
CCCCCCCCOC(=O)CCCCCCCCC(=O)OCCCCCCCC,inactive,
COC(=O)CCCCC(=O)OC,inactive,
Nc1cccc2c(N)cccc12,inactive,
CCCCC(CC)COC(=O)CCCCC(=O)OCC(CC)CCCC (stereo not given),inactive,

Compound,outcome,AC50
OC1CCC(C2CCCCC2)CC1 (stereo not given),inactive,
C#C[C@]1(O)CC[C@H]2[C@@H]3CCC4=CC(=O)CC[C@@H]4[C@H]3CC[C@@]21C,inactive,
CCCCCCCCCCCCCCCS(=O)(=O)Oc1ccccc1,inactive,
CCCCCCCC(=O)O,inactive,
CC(=O)NC1(c2cccc(F)c2)CCN(CC[C@@]2(c3ccc(Cl)c(Cl)c3)CN(c3ccccc3)C(=O)CO2)CC1,inactive,
CCN(CC)CCNc1ccc(CNC=O)c2sc3ccc(OC)cc3c(=O)c12,inactive,
CCCOc1sc(C(=O)N2CCC(c3cc(CN)ccc3F)CC2)c(C)c1Br,,0.0539 µM (active)
CC[C@H](c1ccc(O)cc1)[C@@H](CC)c1ccc(O)cc1,inactive,
OCCC(F)(F)C(F)(F)C(F)(F)C(F)(F)C(F)(F)C(F)(F)C(F)(F)C(F)(F)F,inactive,
CCc1ccc(CCOc2ccc(CC3SC(=O)NC3=O)cc2)nc1 (stereo not given),inactive,
c1ccc2c(c1)Cc1ccccc1-2,inactive,
Cc1oc(-c2ccccc2)nc1CCOc1ccc(C[C@H](Nc2ccccc2C(=O)c2ccccc2)C(=O)O)cc1,,75.6 µM (active)
CC(C)(C)c1ccc(O)c(C(C)(C)C)c1,inactive,
CN1CCN(c2ccccc2/C=C2\SCCN(c3ccc(Cl)c(Cl)c3)C2=O)CC1,,83.9 µM (active)
O=C(O)Cc1cc(I)c(Oc2cc(I)c(O)c(I)c2)c(I)c1,inactive,
NC(=O)N1C(=O)C(C(=O)c2cc(Cl)cs2)c2cc(F)c(Cl)cc21 (stereo not given),inactive,
CN1CCC[C@H]1c1cccnc1,inactive,
CCc1nn(C2CCCCC2)c2cc(C3(C#N)CCC(C(=O)O)CC3)ccc12 (stereo not given),inactive,
Cc1cc(C)c(O)c(C)c1,inactive,
N#C[C@@H]1CC(F)(F)CN1C(=O)CNC1CC2CCC(C1)N2c1ncccn1 (stereo not given in full),inactive,
